According to PubChem BioAssay (EPA / NIEHS):
Results filed as inconclusive are left out. The source made the active and inactive calls. Rule for the calls: active = hit-call score of the fitted dose curve at least 0.9, where 1 is the maximum; inconclusive = response in the unintended direction; inactive = score below 0.9.

These molecules were tested against human Vitamin D Receptor (VDR), VDR (gene 7421) (UniProt P11473) (assay: ATG_VDR_TRANS: Attagene TRANS-FACTORIAL HepG2 Assay for human Vitamin D Receptor (VDR) (AID 2283022)).
Chain of human Vitamin D Receptor (VDR), VDR (gene 7421) (P11473 whole entry, looked up): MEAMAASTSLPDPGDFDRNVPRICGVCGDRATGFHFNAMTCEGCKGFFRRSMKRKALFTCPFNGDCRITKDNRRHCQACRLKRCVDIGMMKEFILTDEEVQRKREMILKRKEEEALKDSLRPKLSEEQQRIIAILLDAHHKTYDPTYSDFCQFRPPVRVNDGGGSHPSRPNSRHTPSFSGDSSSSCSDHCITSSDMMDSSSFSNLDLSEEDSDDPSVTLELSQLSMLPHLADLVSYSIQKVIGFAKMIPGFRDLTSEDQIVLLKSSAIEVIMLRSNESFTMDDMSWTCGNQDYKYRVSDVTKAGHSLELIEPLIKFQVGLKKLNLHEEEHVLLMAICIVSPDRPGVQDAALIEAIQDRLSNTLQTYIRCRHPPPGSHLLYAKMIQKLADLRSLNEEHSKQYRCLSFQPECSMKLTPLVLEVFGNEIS
Method: ATG_TRANS is a cell-based, multiplexed-readout assay that uses HepG2, a human liver cell line, with measurements taken at 24 hours after chemical dosing in a 24-well plate.ATG_VDR_TRANS is one of 30 assay component(s) measured or calculated from the ATG_TRANS assay. It is designed to make measurements of mRNA induction, a form of inducible reporter, as detected with fluorescence intensity signals by Reverse transcription polymerase chain reaction (RT-PCR) and Capillary electrophoresis technology.Data from the assay component ATG_VDR_TRANS was analyzed into 1 assay endpoint. This assay endpoint, ATG_VDR_TRANS, was analyzed in the positive analysis fitting direction relative to DMSO as the negative control and baseline of activity. Using a type of inducible reporter, measures of mRNA for gain-of-signal activity can be used to understand the reporter gene at the transcription factor-level as they relate to the gene VDR. Furthermore, this assay endpoint can be referred to as a primary readout, because this assay has produced multiple assay endpoints where this one serves a reporter gene function. To generalize the intended target to other relatable targets, this assay endpoint is annotated to the nuclear receptor intended target family, where the subfamily is non-steroidal.
Human liver HepG2 cells are transiently transfected with multiple reporter transcription units (MRTUs) in 6-well plates using FuGene 6 reagent (Roche; 3 ml FuGene/1 mg DNA). The MRTU constructs are regulated by a cis-regulating element (promoter). […] A major difference between the CIS and TRANS system is that in CIS activities of endogenous TFs are measured, whereas the TRANS assay evaluates changes in activities of exogenous, chimeric NR-Gal4 proteins. […] At the end of 24 hour incubation, total RNA was isolated using TriZol reagent (Invitrogen). The isolated RNA is then reverse-transcribed using oligo(dT) primer and Mo-MLV reverse transcriptase (Invitrogen) with DNAse I (Ambion) treatment for 30 min. The one-tenth of the produced cDNA was amplified by PCR using Taq DNA polymerase (Invitrogen) and two reporter sequence-specific primers. The PCR products were fluorescently labeled by primer extension with 6-arboxyfluorescein (6-FAM) 5'-labeled reporter sequence-specific primer (2 min at 95 C, 20 s at 68 C and 10 min at 72 C) and these products were digested with 5U of HpaI (New England Biolabs) for 2h at 37 C. The fragments were purified using Qiaquick PCR columns (Qiagen), analyzed on an ABI 3130xL genetic analyzer (Applied Biosystems) with peak positions identified by using a set of X-rhodamine (ROX)-labeled MapMarker1000 molecular weight standards (BioVentures). The raw capillary electrophoresis data was processed using Attagraph software (Attagene).
In the case of `NC(=O)CCl`, the outcome is reported as “inactive”. `Cc1cccc(OP(=O)(Oc2cccc(C)c2)Oc2cccc(C)c2)c1` was tested, and the outcome was “inactive”. With `CC(C)CC(C)(c1ccc(O)cc1)c1ccc(O)cc1` the outcome was “inactive”. With `CCCCCCCCBr` the outcome was “inactive”. With `O=[N+]([O-])c1ccc(Nc2ccccc2)cc1` the outcome was “inactive”. `ClCCCCl` was tested, and the outcome was “inactive”. With `CCOC(=O)c1ccccc1S(=O)(=O)NC(=O)Nc1nc(Cl)cc(OC)n1` the outcome was “inactive”. `CCOc1ccc(N)cc1` was tested, and the outcome was “inactive”. With `COCCl` the outcome was “inactive”. With `C[CH2][Hg][S]c1ccccc1C(=O)O` the outcome was “inactive”. In the case of `c1cc[c]([Sb]([c]2ccccc2)[c]2ccccc2)cc1`, the outcome is reported as “inactive”. In the case of `C[C@@H]1O[C@@H](O[C@H]2C[C@@H](O)[C@]3(CO)[C@H]4[C@H](O)C[C@]5(C)[C@@H](C6=CC(=O)OC6)CC[C@]5(O)[C@@H]4CC[C@]3(O)C2)[C@H](O)[C@H](O)[C@H]1O`, the outcome is reported as “inactive”. `CCCSP(=S)(OCC)Oc1ccc(SC)cc1` (stereo not given) was tested, and the outcome was “inactive”. For `CC(C)C(C)(N)C#N` (stereo not given), the outcome was “inactive”. In the case of `Cc1cc(Cl)ccc1OCCCC(=O)O`, the outcome is reported as “inactive”. In the case of `COc1nn(C(=O)NS(=O)(=O)c2ccccc2OC(F)(F)F)c(=O)n1C`, the outcome is reported as “inactive”. For `O=S(=O)(Oc1ccc(Cl)cc1)c1ccc(Cl)cc1`, the outcome was “inactive”. In the case of `C=CC(=O)NC(C)(C)CC(C)=O`, the outcome is reported as “inactive”. With `C=C(C)C(=O)OCC(CC)CCCC` (stereo not given) the outcome was “inactive”. `O=[N+]([O-])c1c2ccccc2cc2ccccc12` was tested, and the outcome was “inactive”. With `CCCCN(CCCC)C(=S)[S-].CCCCN(CCCC)C(=S)[S-].[Ni+2]` the outcome was “inactive”. With `N#Cc1cccnc1` the outcome was “inactive”. With `CS(=O)(=O)c1ccc(C(=O)C2C(=O)CCCC2=O)c(Cl)c1COCC(F)(F)F` the outcome was “inactive”. For `O=[N+]([O-])c1cc([As](=O)(O)O)ccc1O`, the outcome was “inactive”. `CC(C)[C@@H](Nc1ccc(C(F)(F)F)cc1Cl)C(=O)OC(C#N)c1cccc(Oc2ccccc2)c1` (stereo not given in full) was tested, and the outcome was “inactive”. In the case of `O=C(CBr)c1ccc(O)cc1`, the outcome is reported as “inactive”. In the case of `O=C1c2ccccc2C(=O)C1C(=O)C(c1ccccc1)c1ccc(Cl)cc1` (stereo not given), the outcome is reported as “inactive”. For `O=C(Cl)OCCOCCOC(=O)Cl`, the outcome was “inactive”. With `C=CCCl` the outcome was “inactive”. `O=C(N[C@H]1CN2CCC1CC2)c1ccc2c(c1)OCCO2` was tested, and the outcome was “inactive”. In the case of `CCCCCCCCCCCCCl`, the outcome is reported as “inactive”. `O=S1(=O)OC(c2cc(Br)c(O)c(Br)c2)(c2cc(Br)c(O)c(Br)c2)c2ccccc21` was tested, and the outcome was “inactive”. With `O=S(=O)(F)C(F)(F)C(F)(F)C(F)(F)C(F)(F)F` the outcome was “inactive”. With `CC1CC(=O)O1` (stereo not given) the outcome was “inactive”. `Brc1c(Br)c(Br)c(Oc2c(Br)c(Br)c(Br)c(Br)c2Br)c(Br)c1Br` was tested, and the outcome was “inactive”. With `C=CC(F)(C(F)(F)F)C(F)(F)C(F)(F)F` (stereo not given) the outcome was “inactive”. In the case of `O=C(CCl)NCO`, the outcome is reported as “inactive”. `OC(Cc1ccccc1Cl)(Cn1[nH]cnc1=S)C1(Cl)CC1` (stereo not given) was tested, and the outcome was “inactive”. In the case of `O=C(O)C1(c2ccc3c(c2)OC[C@H](Cc2ccc(-c4ccccc4)cc2)[C@H]3O)CCCC1`, the outcome is reported as “inactive”. In the case of `CC(C)(c1ccc(O)c(-c2ccccc2)c1)c1ccc(O)c(-c2ccccc2)c1`, the outcome is reported as “inactive”.
